Laboratory results: ChEMBL document CHEMBL4513141, “CO-ADD screening of NIH (USA) - Clinical Collection” (2021)
Results with a measured potency or affinity are listed apart.

System: Staphylococcus aureus
Settings: Concentration 20 uM; ASSAY_TEST Inhibition of Bacterial Growth; detection method Absorption (OD600); MEDIA CAMHB; plate type 384well; NBS; CORNING #3640; time 18 hr

| SMILES | Inhibition |
| --- | --- |
| Cc1cc(NS(=O)(=O)c2ccc(N)cc2)no1 [SULFAMETHOXAZOLE] | -14.52% |
| CN1CCN(C2=Nc3cc(Cl)ccc3Nc3ccccc32)CC1 [CLOZAPINE] | -2.25% |
| CN/C(=N\CCSCc1nc[nH]c1C)NC#N [CIMETIDINE] | 12.6% |
| C[C@]12CC[C@H](O)CC1=CC[C@@H]1[C@@H]2CC[C@@]2(C)[C@H]1CC[C@]2(C)O [METHANDRIOL] | 0.46% |
| CN1CCC[C@H]1c1cccnc1 [NICOTINE] | -15.48% |

System: Escherichia coli
Settings: Concentration 20 uM; ASSAY_TEST Inhibition of Bacterial Growth; detection method Absorption (OD600); MEDIA CAMHB; plate type 384well; NBS; CORNING #3640; time 18 hr

| SMILES | Inhibition |
| --- | --- |
| COc1cc(CNC(=O)CCCC/C=C\C(C)C)ccc1O [ZUCAPSAICIN] | 0% |
| CC(=O)[C@H]1CC[C@H]2[C@@H]3CCC4=CC(=O)CC[C@]4(C)[C@H]3CC[C@]12C [PROGESTERONE] | 3.02% |
| COc1ccc(CCN)cc1OC | -3.33% |
| CN1[C@@H](CC(=O)c2ccccc2)CCC[C@H]1C[C@H](O)c1ccccc1.Cl [LOBELINE HYDROCHLORIDE] | -0.94% |
| c1ccc2c3c([nH]c2c1)CNCC3 [TRYPTOLINE] | 3.55% |
| Cc1c(OCC(F)(F)F)ccnc1C[S+]([O-])c1nc2ccccc2[nH]1 (configuration not stated) [LANSOPRAZOLE] | -0.87% |
| C[C@H](CCC(=O)O)[C@H]1CC[C@H]2[C@@H]3C(=O)C[C@@H]4CC(=O)CC[C@]4(C)[C@H]3CC(=O)[C@]12C [DEHYDROCHOLIC ACID] | 9.29% |
| C[C@]12Cc3c[nH]nc3C[C@@H]1CC[C@@H]1[C@@H]2CC[C@@]2(C)[C@H]1CC[C@]2(C)O [STANOZOLOL] | 3.01% |
| C[N+]1(C)CCCC(OC(=O)C(O)(c2ccccc2)c2ccccc2)C1.[Br-] (configuration not stated) [MEPENZOLATE BROMIDE] | 3.23% |
| CNC1=Nc2ccc(Cl)cc2C(c2ccccc2)=[N+]([O-])C1 [CHLORDIAZEPOXIDE] | 3.48% |
| Nc1nc(F)nc2c1ncn2[C@@H]1O[C@H](CO)[C@@H](O)[C@@H]1O [FLUDARABINE] | 42.2% |
| CN1[C@@H]2CC[C@H]1CC(OC(=O)C(CO)c1ccccc1)C2 (some centres not stated) | -5.78% |
| CN1C(=O)CN=C(c2ccccc2)c2cc(Cl)ccc21 [DIAZEPAM] | 3.05% |
| O=C(O[C@@H]1Cc2c(O)cc(O)cc2O[C@@H]1c1cc(O)c(O)c(O)c1)c1cc(O)c(O)c(O)c1 [EPIGALOCATECHIN GALLATE] | 5.85% |
| c1ccc2c(c1)Nc1ccccc1S2 [PHENOTHIAZINE] | 9.21% |
| Br.COc1ccc2c(c1)[C@]13CCCC[C@@H]1[C@H](C2)N(C)CC3.O [DEXTROMETHORPHAN HYDROBROMIDE] | 4.79% |

| SMILES | Inhibition |
| --- | --- |
| CC[C@@H]1/C=C/C=C/C[C@H](C)[C@@H](O)[C@](C)(O)C(=O)[C@H](C)[C@@H](O)[C@H](C)C(=O)[C@H](C)[C@@H](O)[C@H](C)/C=C/C(=O)O[C@H]2[C@@H](C)[C@@H](CC1)O[C@@]1(CC[C@@H](C)[C@@H](C[C@H](C)O)O1)[C@@H]2C | 0.23% |
| COc1ccc2[nH]cc(C3=CCNCC3)c2c1.COc1ccc2[nH]cc(C3=CCNCC3)c2c1.O=C(O)CCC(=O)O | 5.51% |
| C=C(C)CN1CC[C@]23c4c5ccc(O)c4O[C@H]2c2[nH]c4ccccc4c2C[C@@]3(O)C1C5.Cl.O | 1.94% |
| Cc1ncc2n1-c1ccc(Cl)cc1C(c1ccccc1F)=NC2.Cl [MIDAZOLAM HYDROCHLORIDE] | 7.58% |
| c1cncc([C@@H]2CCCN2)c1 [NORNICOTINE] | -3.23% |
| C[N+]1(C)CCN(c2ccccc2)CC1.[I-] [DIMETHYLPHENYLPIPERAZINIUM IODIDE] | 3.59% |
| Cl.O.Oc1ccc2c3c1O[C@H]1c4[nH]c5ccccc5c4C[C@@]4(O)C(C2)N(CC2CC2)CC[C@]314 | 6.59% |
| C[C@]12CC(C=O)=C(O)C[C@@H]1CC[C@@H]1[C@@H]2CC[C@@]2(C)[C@H]1CC[C@]2(C)O | 7.86% |
| CCOC(=O)C1(c2ccccc2)CCN(CCC(C#N)(c2ccccc2)c2ccccc2)CC1.Cl [DIPHENOXYLATE HYDROCHLORIDE] | -7.43% |
| CN[C@@H]1C[C@@H](c2ccc(Cl)c(Cl)c2)c2ccccc21.Cl [INDATRALINE HYDROCHLORIDE] | 7.7% |
| CCOC(=O)C1=C(COCCN)NC(C)=C(C(=O)OC)C1c1ccccc1Cl (configuration not stated) [AMLODIPINE] | 5.81% |
| Cc1cc(NS(=O)(=O)c2ccc(N)cc2)no1 [SULFAMETHOXAZOLE] | 28.59% |
| CN1CCN(C2=Nc3cc(Cl)ccc3Nc3ccccc32)CC1 [CLOZAPINE] | -7.08% |
| CN/C(=N\CCSCc1nc[nH]c1C)NC#N [CIMETIDINE] | -4.2% |
| C[C@]12CC[C@H](O)CC1=CC[C@@H]1[C@@H]2CC[C@@]2(C)[C@H]1CC[C@]2(C)O [METHANDRIOL] | 5.99% |
| CN1CCC[C@H]1c1cccnc1 [NICOTINE] | 6.98% |
